Measured values reported in ChEMBL document CHEMBL1157539, “Thousands of chemical starting points for antimalarial lead identification” (Nature, 2010).

The compounds below were run on Plasmodium falciparum (assay: GSK_TCMDC: Inhibition of Plasmodium falciparum 3D7 in whole red blood cells, using parasite LDH activity as an index of growth. Test compounds present at 2uM).
Format: functional

SMILES | Inhibition
COc1ccc(OC)c(-c2cccc(-c3cccc(NC(=O)c4ccc([N+](=O)[O-])o4)c3)n2)c1 | 98%
Fc1ccc2[nH]c(-c3cccc(-c4ccc(CN5CCCCC5)cc4)c3)nc2c1.O=C(O)C(F)(F)F | 99%
CC1(C)N=C(N)N=C(NOCCCCCCONC2=NC(N)=NC(C)(C)N2)N1 | 95%
O=C(c1ccc(O)c(-c2cc(Cl)cc(Cl)c2)c1)N1CCCC1 | 90%
CCC(CSC1CCCCC1)N(C)CCN(C)C(CC)CSC1CCCCC1.Cl (stereo not drawn) | 98%
CN(C)c1ccc(CN2CCC(CNC(=O)c3cc(-c4ccccc4F)cs3)C2)cc1.O=C(O)C(F)(F)F (stereo not drawn) | 100%
O=C(/C=C/c1ccc(Cl)c(Cl)c1)NCCCCCN1CCC(NC(=O)c2ccc(F)c(F)c2)CC1 | 99%
Cc1cccc2nc(-c3ccc(-c4ccc(NC(=O)Nc5ccc(Cl)c(Cl)c5)cc4)cc3)[nH]c12 | 100%
COc1ccc(CNC2Cc3ccccc3C2)cc1-c1ccc(S(=O)(=O)NCc2ccccc2)s1.O=C(O)C(F)(F)F | 97%
O=C(Nc1cccc(-c2ccc(-c3nc4cc(C(F)(F)F)ccc4[nH]3)cc2)c1)c1c[nH]cn1 | 91%
CS(=O)(=O)c1ccc(OCCCN(Cc2ccccc2C(F)(F)F)c2ccc(C#N)c(C(F)(F)F)c2)cc1 | 94%
O=C(O)C(F)(F)F.O=S(=O)(NCCN1CCCC1)c1ccc(-c2cccc(CNCc3ccccc3)c2)s1 | 94%
CN(CCO)Cc1cccc(-c2ccc(NC(=O)c3cccc(C#N)c3)cc2)c1.O=C(O)C(F)(F)F | 97%
